Data published in ChEMBL document CHEMBL4513134, “CO-ADD screening of University of Queensland (Australia) compounds” (2021).
Measured potencies and affinities stand elsewhere.

Assays:
Klebsiella pneumoniae = conditions: Concentration 32 ug.mL-1; ASSAY_TEST Inhibition of Bacterial Growth; detection method Absorption (OD600); MEDIA CAMHB; plate type 384well; NBS; CORNING #3640; time 18 hr
Candida albicans = conditions: 32 ug/mL
Cryptococcus neoformans = conditions: Concentration 32 ug.mL-1; ASSAY_TEST Inhibition of Fungal Growth; detection method Resazurin; Absorption (OD600-OD570); plate type 384well; NBS; CORNING #3640

Row | SMILES | Inhibition (Klebsiella pneumoniae) | Inhibition (Candida albicans) | Inhibition (Cryptococcus neoformans)
1 | Cn1c([N+](=O)[O-])cnc1C(=O)NC1CC1 | 0.14% | 5.96% | -21.85%
2 | Cn1c([N+](=O)[O-])cnc1C(=O)NCc1ccc(OC(F)(F)F)cc1 | 21.15% | 21.3% | 2.62%
3 | Cn1c([N+](=O)[O-])cnc1C(=O)NCc1ccccn1.O=C(O)C(F)(F)F | 22.41% | 4.77% | -18.89%
4 | Cn1c([N+](=O)[O-])cnc1C(=O)NCc1cccc(OC(F)(F)F)c1 | 27.4% | 11.6% | -18.54%
5 | Cc1ccc(CCNC(=O)c2ncc([N+](=O)[O-])n2C)cc1 | 27.87% | 12.1% | -8.7%
6 | CC(NC(=O)c1ncc([N+](=O)[O-])n1C)c1ccc(F)cc1 (stereo not given) | 14.44% | 6.03% | -25.7%
7 | Cn1c([N+](=O)[O-])cnc1C(=O)NCc1ccc(F)cc1 | 15.94% | 7.55% | -24.39%
8 | CN(C)C(=O)c1ncc([N+](=O)[O-])n1C | 22.37% | 10.4% | -8.01%
9 | Cn1c([N+](=O)[O-])cnc1C(=O)N1CCCC1 | 30.2% | 7.94% | -19.05%
10 | Cn1c([N+](=O)[O-])cnc1C(=O)N1CCOCC1 | 22.51% | 14.1% | -21.61%
